# Source: PubChem BioAssay
# The list shows a part of the results. The source made the active and inactive calls. Rule as the data show it, unless noted: active = activity above about 50%; inactive = the rest.
# Legend:
# [1] = HIF-2a reporter inhibitor retest, confirmation, luminescence, 786-0 RCC cells (AID 651580;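 active = mean inhibition across four replicates of at least 40 percent at the single tested concentration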); conditions: HIF-2a luciferase reporter luminescence, overnight, at 18.8 µM, stronger effect = higher value
# [2] = HIF-1a luciferase reporter signal reduction – MiaPaCa-2 cells, single concentration, counter-screen for HIF-2a inhibitor project, confirmation (AID 651589;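 active = mean inhibition of the reporter signal across four replicates at the single tested dose of 50% or more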); conditions: MiaPaCa-2 HIF-1a luciferase reporter, desferoxamine, overnight; at 18.8 µM; stronger effect = higher value
# [3] = target: Tumor necrosis factor receptor superfamily member 10B (Homo sapiens) (UniProt O14763); experiment: caspase-8 TRAIL sensitization, hit retest, confirmation, cell-based, NB7+caspase-8, with/without TRAIL, luminescence panel (AID 651596); conditions: NB7 neuroblastoma + caspase-8, TRAIL sensitization, luminescence viability, with TRAIL, mean of runs, at 10 µM, stronger effect = higher value
# [4] = as above; conditions: NB7 neuroblastoma + caspase-8, without TRAIL, luminescence viability, without TRAIL, mean of runs, at 10 µM
# Chain of Tumor necrosis factor receptor superfamily member 10B (Homo sapiens) (O14763 whole entry, looked up): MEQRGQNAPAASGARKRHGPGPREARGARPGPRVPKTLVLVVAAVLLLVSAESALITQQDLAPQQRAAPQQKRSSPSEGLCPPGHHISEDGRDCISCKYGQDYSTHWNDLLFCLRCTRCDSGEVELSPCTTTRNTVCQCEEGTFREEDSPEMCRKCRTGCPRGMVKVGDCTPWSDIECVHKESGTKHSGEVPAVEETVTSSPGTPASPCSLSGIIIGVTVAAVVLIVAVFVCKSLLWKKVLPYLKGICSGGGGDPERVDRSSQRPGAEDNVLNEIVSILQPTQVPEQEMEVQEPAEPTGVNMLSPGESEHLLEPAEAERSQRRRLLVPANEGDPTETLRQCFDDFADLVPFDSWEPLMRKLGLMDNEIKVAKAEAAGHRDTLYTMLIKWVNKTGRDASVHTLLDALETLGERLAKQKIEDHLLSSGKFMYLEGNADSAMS
Compound,inhibition [1],inhibition [2],activity [3] [%],activity [4] [%]
CN(C)CCNC(=O)c1cccc(-c2cnc3c(NC=O)cc(-c4cccc(C(F)(F)F)c4)cn23)c1,8.84% (inactive),106% (active),46.6,90.8
CCc1ccc(C(=O)Cn2ncc(Cl)c(Cl)c2=O)cc1,–,–,99.2,99.4
Cc1cc(C(=O)COC(=O)c2cccnc2Cl)c(C)n1C,–,–,62.8,40.4
COc1ccc(CC(N)c2csc(NC(=O)Nc3ccc(C(C)C)cc3)n2)cc1 (centres undefined),3.55% (inactive),101% (active),82.5,97.2
OCCN1CCN(C(=S)c2ccc(-c3ccccc3)cc2)CC1,93% (active),69.1% (active),–,–
